Reference: PubChem BioAssay AID686979 (National Center for Advancing Translational Sciences (NCATS), 2013)
Out of some 420,000 compounds screened, about 50,000 (12%) were called active. A call without a number means that no potency is given here. About 26% were inconclusive and are not listed. Calls follow the shape of the dose curve; as a rule, active = well fitted inhibition curve with a large enough effect; inconclusive = small, poorly fitted or top-dose-only effect; inactive = flat fitted curve, though single readings scatter. For the sample, actives were picked, then their nearest neighbours and some compounds at random.

Experiment: qHTS for Inhibitors of human tyrosyl-DNA phosphodiesterase 1 (TDP1): qHTS in cells in presence of CPT; also: nearly all actives have a fitted effect of over 55% in size
Conditions: chicken DT40 Tdp1-/-;hTDP1 cells + 20 nM CPT, ATP luminescence, 48 h; series mostly up to 46.2 µM
In short: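 Chicken DT40 Tdp1-/- cells stably complemented with human TDP1 were seeded at 400 cells/well in medium containing 20 nM camptothecin, exposed to pin-transferred compounds, and grown at 37 °C for at least 48 hr. Viability was read as ATP luminescence.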
Potency is read from the fitted curve at half-maximal effect.

| Structure (SMILES) | Potency |
| --- | --- |
| COc1ccccc1N1CCN(/N=C/c2ccc(O)cc2O)CC1 | inactive |
| OC(COCc1ccco1)CN1CCN(c2ccccc2)CC1 (stereo not drawn) | inactive |
| CS(=O)(=O)N1CCc2cc(C(=O)Nc3ccccc3Br)ccc21 | inactive |
| COc1cc(OC)c(S(=O)(=O)Nc2ccccc2C(=O)O)cc1S(=O)(=O)Nc1ccccc1C(=O)O | inactive |
| Cc1ccn(-c2cccc(-n3ccc(C)n3)n2)n1 | inactive |
| CC(=O)N1CCN(CC(c2ccccc2)c2ccccc2)CC1 | inactive |
| CCc1ccc(Oc2coc3cc(OC(=O)c4cc5ccccc5oc4=O)ccc3c2=O)cc1 | inactive |
| CSc1ncnc2c1ncn2CCCNCc1cccs1 | inactive |
| COc1ccc(NC(=O)CCc2nnc3n(CC(C)C)c(=O)c4ccccc4n23)cc1OC | inactive |
| COc1cccc(C(=O)Nc2ccc3nc4n(c(=O)c3c2)CCCCC4)c1 | 20.6 µM (active) |
| COc1cccc(NC(=O)CN(C)C(=O)c2cc(Cl)nc3ccccc23)c1 | inactive |
| CN1OC[C@@H]2CN[C@H](c3ccc(-c4ccccc4)cc3)C[C@@H]21 | inactive |
| O=C(COC(=O)c1ccc(O)cc1O)NNC(=O)c1cccs1 | inactive |
| NC1=NC2(CCCCC2)N(c2ccc(F)cc2F)C(N)=N1 | inactive |
| CCOc1cc(CN2CCCC(CO)(Cc3ccc(F)cc3F)C2)ccc1OC (stereo not drawn) | inactive |
| CCN(CC)S(=O)(=O)c1ccc(OC(C)C)c(N)c1 | inactive |
| Cc1[nH]c2ccccc2c1/C=C(/C#N)C(=O)NC(C)C | inactive |
| Cc1nn(C)cc1C(=O)c1ccccc1 | inactive |
| O=C(c1cccs1)N1C[C@H](n2cc(C3CC3)nn2)[C@@H](O)C[C@@H]1c1ccccc1 | inactive |
| Cc1ccc(/C=N/NC(=O)C2=NNC(c3ccccc3)(c3ccccc3)C2)c(O)c1 | 4.61 µM (active) |
| O=C1CSc2ccc(S(=O)(=O)NCc3ccccc3)cc2N1 | inactive |
| Cc1cc2c(cc1C)C(c1cccc(OC(C)C)c1)CC(=O)N2 (stereo not drawn) | 16.4 µM (active) |
| COc1ccc(CC(=O)N/N=C(\C)c2ccccn2)cc1 | 3.66 µM (active) |
